Assay outcomes: PubChem, National Center for Advancing Translational Sciences (NCATS)
DT40 TDP1 no CPT: qHTS for Inhibitors of human tyrosyl-DNA phosphodiesterase 1 (TDP1): qHTS in cells in absence of CPT; AID 686978, 2013; Potency, µM (doses to about 46.2 µM), without a hit: top-dose activity change, negative = growth inhibition, usual class: inhibitors; DT40 Tdp1-/- hTDP1 cells, no CPT, ATP luminescence, 48 h; actives 15% (n = 420,000); note: potency is the fitted concentration of half-maximal effect; % is set by controls: 0 for no effect and ±100 for the full control effect; nearly all actives have a fitted effect of over 55% in size
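Compound effects on proliferation are scored in DT40 Tdp1-/-;hTDP1 cells in the absence of CPT. ATP levels (CellTiter-Glo luminescence) are recorded after a ≥48 hr, 37 °C incubation.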
DT40 TDP1 CPT: growth inhibition of DT40 Tdp1-/-;hTDP1 cells with camptothecin (screen for TDP1 inhibitors). chicken DT40 Tdp1-/-;hTDP1 cells + 20 nM CPT, ATP luminescence, 48 h. Potency, µM (top dose mostly 46.2 µM), inactives show at the highest dose activity change, negative = growth inhibition, actives largely listed as inhibitors. actives 12% (n = 420,000). AID 686979; note: potency is the fitted concentration of half-maximal effect; % is set by controls: 0 for no effect and ±100 for the full control effect; nearly all actives have a fitted effect of over 55% in size
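Chicken DT40 Tdp1-/- cells stably complemented with human TDP1 were seeded at 400 cells/well in medium containing 20 nM camptothecin, exposed to pin-transferred compounds, and grown at 37 °C for at least 48 hr. Viability was read as ATP luminescence.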
MCF10A rereplic: inducers of DNA re-replication in MCF 10A breast cells | AID 624296 | actives 2.9% (n = 350,000) | Potency, µM (doses to about 46.1 µM), for the others: at the highest dose activity, positive = re-replication, actives largely listed as activators | MCF 10A DNA re-replication, Hoechst nuclear intensity, 48 h; note: potency is the fitted concentration of half-maximal effect; % of control where 0% means no effect; nearly all actives have a fitted effect of over 50% in size
Chronic BCR inh: inhibitors of chronic active B-cell receptor signaling; ABC-DLBCL IkBa-CBG/CBR reporter, luminescence ratio, 4 h; Potency, µM (series often up to 46.1 µM), for the others: at the highest dose activity change, negative = inhibition, most hits filed as inhibitors; actives 0.05% (n = 340,000); AID 493014; active = well fitted inhibition curve with a large enough effect in the signal ratio, with a control signal flat, not every such curve was filed as active; inconclusive = small, poorly fitted or top-dose-only effect, or effect the other way, or a change in a side signal; the % refers to the signal ratio;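 note: potency is the fitted concentration of half-maximal effect; plate controls were basal doxycycline-induced cells for no effect and cells given 10 µM MG132 for full effect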
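TMD8 ABC-DLBCL cells carrying doxycycline-inducible green luciferase fused to IkappaBalpha plus unfused red luciferase were exposed to compounds (up to 46 uM) for 4 hrs at 37C. Activity came from the overlap-corrected green/red luminescence ratio.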
SW480 rerep: inducers of DNA re-replication in SW480 colon cancer cells. Potency, µM (titrated, usually from 46.1 µM), without a hit: at the top dose re-replication activation, hits mostly activators. SW480 DNA re-replication, Hoechst DNA content imaging, 48 h. actives 1.8% (n = 340,000); note: potency is the fitted concentration of half-maximal effect; % of control where 0% means no effect; nearly all actives have a fitted effect of over 55% in size
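Readout is total intensity of Hoechst-stained nuclei, excited at 405 nm and collected at 500-530 nm. Compound treatment lasted 48 hr at 37 C in 5% CO2 before staining.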
IL1B secr inh: inflammasome signaling inhibition, IL-1 beta readout; activity change, % at 57.5 µM; actives 4.7% (n = 360,000); THP-1 LPS/ATP IL-1B secretion, AlphaLISA, 16 h; active compounds read low; AID 743279; in the data active = activity change below about -50%; inconclusive = mostly about -30% to -49%; note: % is set by controls: 0 for no effect and ±100 for the full control effect
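THP-1 cells pretreated 1 hr with compounds (up to 57.5 uM final), then stimulated with LPS (250 ng/mL final) plus ATP (1.25 mM final); secreted IL-1B measured by AlphaLISA after 16 hr, decreased signal indicating inhibition.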
An asterisk follows results filed as active; i = inactive; u = inconclusive; x = no result given; [ ] = another dose, or the depositor's remark. In the library only some 19% were active in any assay of this set; here they are far more common. Unless noted, calls come from the whole dose curve; as a rule, active = well fitted curve in the direction sought with a large enough effect; inconclusive = small, poorly fitted or top-dose-only effect, or another doubt; inactive = no such curve, though single readings can be large; an effect the other way counts as inactive or inconclusive.

SMILES	DT40 TDP1 no CPT	DT40 TDP1 CPT	MCF10A rereplic	Chronic BCR inh	SW480 rerep	IL1B secr inh
COc1cc(F)cc(-c2ccc3c(c2)c(-c2cccs2)c(-c2cc(OC)cc(OC)c2)n3C)c1	23.1µM*	18.4µM*	u	u	-2.9%	2.1
CN(c1ccccc1)c1nc(N)c([N+](=O)[O-])c(N2CCCCC2)n1	u	u	0.1%	u	-14.2%	0.0
O=C(CSc1ncnc2sccc12)Nc1ccccc1F	-1.1%	0.0%	1.1%	u	-4.5%	3.4
Cc1cc(-c2ccccc2)nc(Nc2nc3c(C)cccc3c(=O)[nH]2)n1	u	u	9.2µM*	x	-1.2%	2.9
CC(C)Oc1ccc(S(=O)(=O)N2CCOCC2)cc1NC(=O)C1CCC1	-5.2%	-2.0%	-1.2%	10.1%	0.3%	-2.0
COC(=O)CCc1c(C)[nH]c(C(=O)OCc2ccccc2)c1C	-6.3%	-23.0%	3.8%	0.8%	0.3%	-14.6
CCOC(=O)/C(C#N)=C/c1c(N2CCN(c3ccccc3)CC2)nc2ccccn2c1=O	-9.6%	u	-5.4%	u	-9.7%	31.6
COc1ccccc1-n1cc(-c2ccccc2)[nH]c1=S	u	-26.0%	-6.9%	-0.4%	u	-3.0
Cc1ccc(C)c(OCC(=O)N/N=C/c2c(C)nn(-c3ccccc3)c2Cl)c1C	7.31µM*	14.6µM*	u	-5.6%	u	60.8
CN(CC(=O)Nc1ccccc1C(F)(F)F)C(=O)c1cc(Cl)nc2ccccc12	11.4%	10.4%	u	3.5%	-3.4%	6.6
Cc1ccc(/C=C2/NC(=O)N(Cc3ccccc3)C2=O)o1	23.1µM*	16.4µM*	24.5%	-13.9%	u	-0.1
Cc1ccc(CNC(=O)Cn2c(=O)c3sccc3n(Cc3ccc([N+](=O)[O-])cc3)c2=O)cc1	u	-24.1%	u	-1.2%	0.4%	-9.2
CC(C)CCOc1ccc(C2CC(=O)N(C)C2=O)cc1 (centres undefined)	-18.9%	-13.6%	-5.4%	u	0.8%	-3.1
O=C(NCCN1CCN(c2ccccc2)CC1)c1ccccc1F	10.9%	-5.9%	14.6%	-0.2%	2.2%	-9.8
CC(C)C[C@@H](CSc1ccccc1)N1CCN(CCc2ccccc2)CCC1=O	20.6µM*	u	-1.7%	10.9%	-4.1%	17.5
COc1ccc(NC(=O)c2cccc(Oc3ccc([N+](=O)[O-])cc3Cl)c2)cc1	4.61µM*	5.8µM*	6.51µM*	u	u	39.0
Oc1ccc(C[C@H]2CNC(=S)N2CC2CCCN2C[C@H](Cc2ccc(O)cc2)N2C[C@H](Cc3ccc(O)cc3)N(CC3CCCCCC3)C2=S)cc1 (some centres undefined)	18.4µM*	23.1µM*	10.3µM*	x	u	u
N#C/C(=C(/O)c1ccc(Cl)c([N+](=O)[O-])c1)c1nc2ccccc2[nH]1	u	14.6µM*	-8.2%	u	12.1%	u
COc1cc(/C=N/NC(=O)Nc2cccc3nsnc23)cc(OC)c1OC	u	u	3.26µM*	0.4%	u	-13.1
O=c1c2ccccc2sc2nc(CCl)nn12	u	u	u	x	-2.4%	13.4
COC(=O)COc1ccc2occ(C(C)=O)c2c1	-3.0%	-0.2%	8.2µM*	0.5%	16.4µM*	16.2
C=CCN1C=C(C(C)=O)C(=O)CC1	-4.6%	-0.8%	u	x	-8.3%[9.22 µM]	1.7
COc1ccc(CN(Cc2ccco2)c2cnc(S(C)(=O)=O)nc2C(=O)Nc2ccc(C)c(Cl)c2)cc1	-22.1%	u	x	x	x	x
O=S(=O)(Nc1nc(-c2sccc2Cl)cs1)c1cc(Cl)ccc1Cl	-21.8%	-21.6%	8.2µM*	6.8%	-1.2%	35.3
Cc1cccc2cc(CN(CC3CCCO3)C(=O)C3CC3)c(N(C)C)nc12 (centres undefined)	0.9%	-3.1%[9.04 µM]	x	x	x	x
SMILES	DT40 TDP1 no CPT	DT40 TDP1 CPT	MCF10A rereplic	Chronic BCR inh	SW480 rerep	IL1B secr inh
COc1ccc(N(CC(=O)N2CCN(c3cccc(Cl)c3)CC2)S(=O)(=O)c2c(C)noc2C)cc1	18.4µM*	16.4µM*	u	4.4%	-12.0%	-12.7
NS(=O)(=O)c1ccc(N/N=C/c2ccncc2)cc1	-12.6%	0.4%	-35.0%	-15.4%	5.8%	-0.1
Cc1cc(Cl)ccc1OCC(=O)OCC(=O)Nc1cccnc1Cl	6.8%	2.2%	7.3%	4.9%	-9.6%	2.5
CS(=O)(=O)N1CCC(C(=O)Nc2cc(Cl)cc(Cl)c2)CC1	u	-16.7%	u	-1.3%	-22.2%	u
Cc1ccc(OCC(O)CNCc2ccc(F)cc2)cc1 (centres undefined)	u	u	11.3%	u	0.0%	-77.7*
COCCNC(=O)C1(C)CCN(C(=O)c2ccc(C(F)(F)F)nc2C)C1 (centres undefined)	18.6%	1.2%	x	x	x	13.9
N=c1oc2cc(O)ccc2cc1C(=O)Nc1ccc(Br)cc1	u	u	5.17µM*	u	1.64µM*	-89.9*
CC(=O)Nc1cc(-c2cccc(C(=O)NCCN(C)C)c2)cn2c(-c3ccccc3)cnc12	u	u	x	x	x	-53.4*
Cc1cc(S(=O)(=O)NCc2ccccc2)ccc1OCC(=O)N1CCCC1	-12.2%	0.7%	-1.2%	-4.4%	2.8%	i
Cc1ccc(S(=O)(=O)N2CCC(C(=O)NNC(=O)c3ccccc3O)CC2)cc1C	u	u	19.5%	7.8%	u	7.9
CC[C@]12c3[nH]c4ccccc4c3CCN1C(=O)C(CC(=O)NCc1cccc(C(F)(F)F)c1)C[C@@H]2C(=O)N1CCN(C(=O)C2CC2)CC1 (some centres undefined)	23.1µM*	u	73.7%	3.3%	-0.8%	-22.3
Cc1cc(SCC(=O)NCCCN2CCCC2=O)nc2ccccc12	10.9%	-3.8%	-20.0%	1.6%	14.0%	0.0
CC/C(=C/c1sc2ccccc2[n+]1CC)SC	11.6µM*	13µM*	5.1%	1.9%	-2.1%	2.8
CNC(=S)N(Cc1cccs1)Cc1cc2cc(OC)ccc2[nH]c1=O	u	u	3.2%	-4.5%	x	0.0
O=C(c1ccccn1)N1CCCC(N2CCN(c3cccc(C(F)(F)F)c3)CC2)C1 (centres undefined)	14.6µM*	u	14.8%	3.8%	u	7.0
CCOC(=O)c1c(NC(=O)CN2CCN(C(=O)c3ccco3)CC2)sc(C)c1C	14.6µM*	u	-1.1%	2.0%	6.1%	0.0
COc1ccc(Cl)cc1C(=O)NCCS(=O)(=O)N1CCN(c2ccccc2F)CC1	u	u	u	-1.0%	u	-14.0
CC1(C)CC(=O)C=C(c2ccc(-c3ccccc3)cc2)C1=O	25.9µM*	u	x	x	x	-6.9
